Measurements: PubChem BioAssay AID1347416 (National Center for Advancing Translational Sciences (NCATS), 2020)
Among all 4,100 compounds or so, about 1,600 (39%) were called active. Roughly 25% stayed inconclusive and do not appear here. The call rests on the fitted dose curve; in most records, active means well fitted inhibition curve with a large enough effect; inconclusive means small, poorly fitted or top-dose-only effect; inactive means no such curve, though single readings can be large or run the other way. Some of the results follow.
Potency means the concentration at half of the fitted maximal effect.

Test: qHTS Validation assay for Inhibitors of Plasmodium falciparum Dd2 growth in vitro; further: nearly all actives have a fitted effect of over 70% in size
Conditions: P. falciparum Dd2 in RBCs, SYBR Green growth, 72 h; series mostly up to 28.7 µM
Method in brief: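 P. falciparum Dd2-infected red blood cells (2.5% hematocrit, 0.3% parasitemia) grown 72 h at 37 °C under 5% O2 with compounds in a titration, 29 uM to 0.5 nM final. Growth read as SYBR Green-1 fluorescence after ~16 h lysis; artesunate 300 nM as positive control.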
For `CN1CCN(C(=O)c2ccc3c(c2)N(Cc2c(F)cccc2Cl)C(=O)c2ccccc2S3)CC1`, the Potency was 0.0596 µM (active). With `O=C(NC1CCN(c2cc(-c3ccc(Cl)cc3)[nH]n2)C1)c1ccccc1` (stereo not given) the Potency was “inactive”. With `CCO[C@@H]1OC(C(=O)N2CCN(Cc3ccc4c(c3)OCO4)CC2)=C[C@H](c2cn(C(C)=O)c3ccccc23)[C@H]1CCCO` the Potency was 9.44 µM (active). In the case of `Cc1nn2c3c(cnc2c1-c1ccccc1)C(=O)CC(c1ccco1)C3` (stereo not given), the Potency is reported as 9.44 µM (active). In the case of `CCc1cccc(C)c1Nc1c(-c2cccc(O)c2)nc2sccn12`, the Potency is reported as “inactive”. In the case of `CN1c2cc(C(=O)NCc3nc4ccccc4n3C)ccc2C(=O)N2CCCCCC21` (stereo not given), the Potency is reported as “inactive”. In the case of `CC(C)c1nc2c(c(-c3ccc(O)cc3)n1)CN(Cc1cccc(F)c1)CC2`, the Potency is reported as 9.44 µM (active). For `COc1ccc(C(=O)N2CCCC3(C2)NC(=O)N(Cc2cccc(Cl)c2)C3=O)cc1F` (stereo not given), the Potency was “inactive”. For `CC(C)COc1ccc(C(=O)N/C(=C\c2cccc([N+](=O)[O-])c2)C(=O)OC(C)C)cc1`, the Potency was 0.531 µM (active). With `Cc1nn2c(c1-c1ccccc1-c1ccccc1)N(Cc1cccc(O)c1)CCC2` the Potency was 4.85 µM (active). For `Oc1ccc(-c2nc(C3CC3)nc3c2CCN(CC2CCCCC2)CC3)cc1`, the Potency was 4.73 µM (active). For `CC1(CCCCc2ccccc2)COc2ccc(C(=O)NC3CCC(O)CC3)cc2N1` (stereo not given), the Potency was “inactive”. In the case of `CCCCCCCNC(=O)C1(CC2CC(c3ccc(Cl)cc3)=NO2)CCN(C(=O)c2cc(OCC)c(OCC)c(OCC)c2)CC1` (stereo not given), the Potency is reported as 3.35 µM (active). For `C=C(C)COc1ccc(-c2ncncc2-c2ccc(Br)cc2)c(O)c1`, the Potency was “inactive”. In the case of `COC[C@H]1CCCN1[C@@H]1[C@H](O)[C@H](CO)O[C@@H]1CN(Cc1cccc(Cl)c1)Cc1cccc(Cl)c1`, the Potency is reported as 10.6 µM (active). For `CCCC1=[N+](CC)CCn2c(C)ccc21`, the Potency was “inactive”. With `CCc1ccc(Oc2c(C(F)(F)F)oc3c(CN4CCN(C)CC4)c(O)ccc3c2=O)cc1` the Potency was 0.75 µM (active). For `Oc1ccccc1-c1cc(-c2cccnc2)c2cncn2c1`, the Potency was 1.72 µM (active). With `O=C(Cc1cccc(F)c1)N1CCC(Oc2ccccc2-c2nc(C3CC3)no2)C1` (stereo not given) the Potency was “inactive”. In the case of `Cc1ccc(-n2cc(-c3ccccc3)nc2S(=O)(=O)CC(=O)Nc2ccc(F)cc2)cc1`, the Potency is reported as “inactive”. In the case of `O=C(O)CC1(CC(=O)N2CCN3C(=O)N(Cc4ccccc4)C(=O)[C@H]3C2)CCCC1`, the Potency is reported as “inactive”. In the case of `O=C(NC1CCCN(c2cc(-c3ccccc3)[nH]n2)C1)c1ccccc1` (stereo not given), the Potency is reported as “inactive”. For `CCCn1nnc(NC(=S)NC(=O)Cc2ccccc2)n1`, the Potency was “inactive”. With `O=C(Nc1ccccc1C(F)(F)F)c1cc(-c2ccccc2O)on1` the Potency was 2.99 µM (active). For `COc1cccc(C(=O)N2CCc3nc(C4CC4)nc(-c4ccc(Cl)cc4)c3C2)c1`, the Potency was “inactive”. For `CCOC(=O)CC(=O)CSc1ccc2nnc(-c3ccccc3)n2n1`, the Potency was “inactive”. With `c1ccc(Nc2cc3c(cn2)CN(Cc2ccsc2)CCN3)cc1` the Potency was 13.7 µM (active). For `CN1Cc2ccc(Nc3ccccc3)nc2C(C)(C(=O)NCc2ccc3c(c2)OCO3)C1` (stereo not given), the Potency was 13.7 µM (active). For `O=c1[nH]c(N2CCOCC2)nc2c1CCN(Cc1cc(F)c(F)cc1F)CC2`, the Potency was 15 µM (active). For `CN1CCC2(C1)CN(Cc1ccccc1)c1ccc(C(=O)Nc3ccc(F)cc3)cc12` (stereo not given), the Potency was 19.3 µM (active).
